“And” between values parts separate entries of the source, which are not always exact repeats. Identical values can stand only once. Inconclusive results are not listed. A structure can be active in one record and inactive in another. The source made the active and inactive calls. The calls were made as follows: active = hit-call score of the fitted dose curve at least 0.9, where 1 is the maximum; inconclusive = response in the unintended direction; inactive = score below 0.9.

One test addresses PGR (gene 5241) (UniProt P06401). Description: NVS_NR_hPR: NovaScreen (NVS) Nuclear Receptor Binding Assay for human Progestron Receptor (PR) (AID 2283360).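 Also: active means loss of bound radioligand signal versus DMSO baseline.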 A digest of the protocol:
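T47D-derived receptor preparation, cell-free, with tritiated or iodinated radioligand displacement measured by scintillation 18 h post-dosing. Single 25 uM duplicate screen, then concentration series; signal loss relative to DMSO.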

For test [1], the target named is human Peroxisome Proliferator-activated Receptor alpha (PPARa), PPARA (gene 5465) (UniProt Q07869). Put plainly: NVS_NR_hPPARa: NovaScreen (NVS) Nuclear Receptor Binding Assay for human Peroxisome Proliferator-activated Receptor alpha (PPARa) (AID 2283359).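 Also: activity means loss of TR-FRET signal versus DMSO baseline.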 A digest of the protocol: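 Cell-free binding assay with extracted human protein, read by TR-FRET 1 h after chemical dosing. Loss of signal relative to DMSO baseline indicates binding. Primary screen used duplicate single concentration (25 uM); actives followed up in concentration series.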

Test [2] deals with Glucocorticoid receptor (Homo sapiens) (UniProt P04150). Put plainly: NVS_NR_hGR: NovaScreen (NVS) Nuclear Receptor Binding Assay for human Glucocorticoid Receptor (GR) (AID 2283363). The gist of the method:
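Cell-free radioligand binding with extracted receptor protein, read by filter-based scintillation counting 16 hours after dosing. Loss of specific signal versus DMSO baseline was scored. Primary screen ran in duplicate at 25 uM; actives were followed up in concentration series.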

For test [3], the target named is rat Androgen Receptor (AR), Ar (gene 24208) (UniProt P15207). Description: NVS_NR_rAR: NovaScreen (NVS) Nuclear Receptor Binding Assay for rat Androgen Receptor (AR) (AID 2283366). As for the experimental part: NVS_NR_rAR is a biochemical, single-readout assay that uses extracted gene-proteins from Testosterone pre-treated rat prostate in a tissue-based cell-free assay. Measurements were taken 18 hours after chemical dosing in a 96-well plate.NVS_NR_rAR is one of one assay component(s) measured or calculated from the NVS_NR_rAR assay. It is designed to make measurements of radioligand binding, a form of binding reporter, as detected with scintillation counting signals by Filter-based radiodetection technology.Data from the assay component NVS_NR_rAR was analyzed into 1 assay endpoint. This assay endpoint, NVS_NR_rAR, was analyzed in the positive analysis fitting direction relative to DMSO as the negative control and baseline of activity. Using a type of binding reporter, loss-of-signal activity can be used to understand changes in the binding as they relate to the gene Ar. Furthermore, this assay endpoint can be referred to as a primary readout, because the performed assay has only produced 1 assay endpoint. To generalize the intended target to other relatable targets, this assay endpoint is annotated to the nuclear receptor intended target family, where the subfamily is steroidal.
Binding assays used specific radioligands (tritiated, iodinated) with non-radioactive competitive displacement ligands in agonist or antagonist protocols (as indicated) and various reference compounds and inhibitors to titrate specific binding to receptors and transporters. Most enzyme assays (CYPs, kinases, phosphatases, proteases, HDACs) used recombinant protein and specific substrates (fluorescence mostly, some colorimetric and radioactive) and inhibitors, followed by a biochemical separation of substrate and product. All assays for the biochemical HTS were initially run in duplicate at a single concentration (10 uM for CYP450 assays and 25 uM for all others). […] Each assay was run with positive and negative controls, and concurrent controls on every plate. The follow-up (secondary) screen tested active chemical-pairs in concentration series, as well as a few additional assays not tested in the primary screen, some selected negative inactives, and several cases re-run in the concentration series for confirmatory purposes.

For test [4], the target named is Peroxisome proliferator-activated receptor gamma (Homo sapiens) (UniProt P37231). Put plainly: NVS_NR_hPPARg: NovaScreen (NVS) Nuclear Receptor Binding Assay for human Peroxisome Proliferator-activated Receptor gamma (PPARg) (AID 2283370). The gist of the method:
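Extracted receptor protein, cell-free; compound incubated 2 h then fluorescence polarization read. Baseline: DMSO. Actives from 25 uM duplicate screen re-run across concentrations.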

The target of test [5] is human Adenosine Transporter (Adot), SLC29A1 (gene 2030) (UniProt Q99808). Description: NVS_TR_hAdoT: NovaScreen (NVS) Transporter Assay for human Adenosine Transporter (Adot) (AID 2283368). The gist of the method:
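U937-derived membranes, cell-free radioligand binding, filter scintillation 1 h after dosing. 25 uM duplicate screen; hits (e.g. 30% inhibition) run in concentration-response up to 50 uM; loss of signal versus DMSO.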

Test [6] relates to guinea pig Dopamine Transporter (DAT), gene 100714898. Description: NVS_TR_gDAT: NovaScreen (NVS) Transporter Assay for guinea pig Dopamine Transporter (DAT) (AID 2283369).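 Also: active compounds lower bound radioligand signal relative to DMSO.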 A digest of the protocol:
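Primary pass: duplicate wells at 25 uM, threshold e.g. 30% inhibition. Follow-up: singleton concentration-response, highest 50 uM. Radioligand binding on guinea pig striatal membranes, 2 h, filtration scintillation detection.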

Test [7] addresses human Thyroid Receptor Alpha (TRa), THRA (gene 7067) (UniProt P10827). Put plainly: NVS_NR_hTRa_Antagonist: NovaScreen (NVS) Nuclear Receptor Binding Assay for human Thyroid Receptor Alpha Antagonism (TRa) (AID 2283362). The gist of the method:
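In this biochemical format, receptor protein is dosed with chemical and read after 1 hour via AlphaLISA. Decreases from the DMSO baseline indicate antagonist activity; screening used 25 uM in duplicate before concentration-response confirmation.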

In test [8] the target is Nuclear receptor subfamily 1 group I member 2 (Homo sapiens) (UniProt O75469). Description: NVS_NR_hPXR: NovaScreen (NVS) Nuclear Receptor Binding Assay for human Pregnane X Receptor (PXR) (AID 2283365).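 Also: a drop in FRET signal versus DMSO baseline means the compound binds.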 The gist of the method: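 Read-out: TR-FRET, human PXR, 2 h post-dosing, cell-free. Loss of signal vs DMSO taken as binding activity; 25 uM primary, concentration series secondary.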

The target of test [9] is Retinoic acid receptor alpha (Homo sapiens) (UniProt P10276). Description: NVS_NR_hRARa_Agonist: NovaScreen (NVS) Nuclear Receptor Binding Assay for human Retinoic Acid Alpha Receptor Agonism (RAR) (AID 2283361). A digest of the protocol:
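Cell-free TR-FRET binding read-out with extracted human RARα protein, read 2 h after compound addition. Gain of signal scored against DMSO baseline. Primary screen at a single 25 uM in duplicate; actives then retested in concentration series.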

Chain of PGR (gene 5241) (P06401 whole entry, looked up): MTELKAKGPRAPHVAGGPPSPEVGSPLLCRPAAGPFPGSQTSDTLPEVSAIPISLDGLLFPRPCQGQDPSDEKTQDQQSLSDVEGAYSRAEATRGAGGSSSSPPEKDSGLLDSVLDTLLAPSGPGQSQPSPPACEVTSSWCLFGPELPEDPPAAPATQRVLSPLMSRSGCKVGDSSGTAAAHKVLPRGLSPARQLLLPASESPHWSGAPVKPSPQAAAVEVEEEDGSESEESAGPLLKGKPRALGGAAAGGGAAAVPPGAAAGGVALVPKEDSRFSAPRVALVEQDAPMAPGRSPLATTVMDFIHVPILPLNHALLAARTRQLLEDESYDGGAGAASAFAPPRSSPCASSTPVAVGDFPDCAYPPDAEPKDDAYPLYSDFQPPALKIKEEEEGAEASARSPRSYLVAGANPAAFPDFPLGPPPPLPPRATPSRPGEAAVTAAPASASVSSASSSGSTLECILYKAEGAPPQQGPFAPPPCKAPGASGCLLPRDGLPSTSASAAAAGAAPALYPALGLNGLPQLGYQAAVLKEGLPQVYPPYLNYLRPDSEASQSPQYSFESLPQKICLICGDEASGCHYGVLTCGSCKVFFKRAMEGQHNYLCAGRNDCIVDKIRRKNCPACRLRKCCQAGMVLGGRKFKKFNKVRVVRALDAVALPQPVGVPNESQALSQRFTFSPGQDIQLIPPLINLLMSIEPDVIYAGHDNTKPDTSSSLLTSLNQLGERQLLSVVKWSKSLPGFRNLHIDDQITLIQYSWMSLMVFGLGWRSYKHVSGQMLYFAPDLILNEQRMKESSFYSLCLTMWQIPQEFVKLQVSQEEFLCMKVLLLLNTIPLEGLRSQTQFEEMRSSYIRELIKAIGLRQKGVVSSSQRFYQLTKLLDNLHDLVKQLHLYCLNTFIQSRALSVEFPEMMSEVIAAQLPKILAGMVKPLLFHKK
Chain of human Adenosine Transporter (Adot), SLC29A1 (gene 2030) (Q99808 whole entry, looked up): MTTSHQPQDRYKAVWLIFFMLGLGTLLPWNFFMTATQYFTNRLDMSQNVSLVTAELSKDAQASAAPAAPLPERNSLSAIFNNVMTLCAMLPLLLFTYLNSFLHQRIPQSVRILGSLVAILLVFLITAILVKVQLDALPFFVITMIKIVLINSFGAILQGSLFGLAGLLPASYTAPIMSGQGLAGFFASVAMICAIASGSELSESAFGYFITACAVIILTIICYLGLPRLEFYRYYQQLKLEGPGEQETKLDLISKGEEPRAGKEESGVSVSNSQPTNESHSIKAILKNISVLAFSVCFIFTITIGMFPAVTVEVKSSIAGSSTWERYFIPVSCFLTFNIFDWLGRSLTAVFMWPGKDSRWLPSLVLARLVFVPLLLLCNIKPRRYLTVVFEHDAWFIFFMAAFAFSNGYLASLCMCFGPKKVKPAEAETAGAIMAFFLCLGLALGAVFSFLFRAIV
Chain of human Peroxisome Proliferator-activated Receptor alpha (PPARa), PPARA (gene 5465) (Q07869 whole entry, looked up): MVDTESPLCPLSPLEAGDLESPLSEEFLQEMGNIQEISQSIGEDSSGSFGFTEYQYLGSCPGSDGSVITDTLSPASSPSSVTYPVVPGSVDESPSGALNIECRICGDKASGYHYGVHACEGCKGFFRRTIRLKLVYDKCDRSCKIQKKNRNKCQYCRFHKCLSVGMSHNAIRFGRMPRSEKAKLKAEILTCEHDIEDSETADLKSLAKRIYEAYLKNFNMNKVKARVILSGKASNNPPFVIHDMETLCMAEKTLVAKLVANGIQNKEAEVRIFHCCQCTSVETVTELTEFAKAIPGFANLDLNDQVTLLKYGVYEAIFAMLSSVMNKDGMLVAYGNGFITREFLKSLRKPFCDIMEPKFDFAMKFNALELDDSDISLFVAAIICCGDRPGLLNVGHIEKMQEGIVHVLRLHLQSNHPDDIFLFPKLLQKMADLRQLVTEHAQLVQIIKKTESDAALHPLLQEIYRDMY
Chain of human Thyroid Receptor Alpha (TRa), THRA (gene 7067) (P10827 whole entry, looked up): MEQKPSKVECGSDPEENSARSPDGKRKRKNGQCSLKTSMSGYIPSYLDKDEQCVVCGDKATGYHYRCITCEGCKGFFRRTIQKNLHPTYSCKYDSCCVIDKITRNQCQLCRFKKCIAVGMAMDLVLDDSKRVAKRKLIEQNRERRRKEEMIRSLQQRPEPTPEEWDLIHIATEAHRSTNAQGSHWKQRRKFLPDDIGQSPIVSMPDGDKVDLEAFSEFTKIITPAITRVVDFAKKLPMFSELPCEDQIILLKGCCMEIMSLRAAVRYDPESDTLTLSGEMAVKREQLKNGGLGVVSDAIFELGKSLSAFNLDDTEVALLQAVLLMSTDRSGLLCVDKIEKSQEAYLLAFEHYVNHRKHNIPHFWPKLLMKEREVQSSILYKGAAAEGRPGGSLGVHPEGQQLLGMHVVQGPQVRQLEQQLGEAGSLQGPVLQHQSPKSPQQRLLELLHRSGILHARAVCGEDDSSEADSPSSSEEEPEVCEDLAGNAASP
Chain of Peroxisome proliferator-activated receptor gamma (Homo sapiens) (P37231 whole entry, looked up): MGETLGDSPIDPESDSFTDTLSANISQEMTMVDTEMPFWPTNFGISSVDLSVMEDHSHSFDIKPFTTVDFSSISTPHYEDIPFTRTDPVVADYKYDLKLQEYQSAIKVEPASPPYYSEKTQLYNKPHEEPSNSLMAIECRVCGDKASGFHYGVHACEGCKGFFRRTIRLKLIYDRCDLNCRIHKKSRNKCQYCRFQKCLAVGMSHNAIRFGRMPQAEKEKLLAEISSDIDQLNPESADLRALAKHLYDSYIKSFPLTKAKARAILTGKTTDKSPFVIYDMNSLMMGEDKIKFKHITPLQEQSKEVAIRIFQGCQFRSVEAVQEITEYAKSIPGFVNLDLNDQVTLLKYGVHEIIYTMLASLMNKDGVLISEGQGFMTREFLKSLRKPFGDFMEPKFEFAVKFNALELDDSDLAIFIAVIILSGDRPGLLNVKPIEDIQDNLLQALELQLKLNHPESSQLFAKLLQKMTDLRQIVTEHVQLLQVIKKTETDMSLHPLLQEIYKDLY
Chain of Nuclear receptor subfamily 1 group I member 2 (Homo sapiens) (O75469 whole entry, looked up): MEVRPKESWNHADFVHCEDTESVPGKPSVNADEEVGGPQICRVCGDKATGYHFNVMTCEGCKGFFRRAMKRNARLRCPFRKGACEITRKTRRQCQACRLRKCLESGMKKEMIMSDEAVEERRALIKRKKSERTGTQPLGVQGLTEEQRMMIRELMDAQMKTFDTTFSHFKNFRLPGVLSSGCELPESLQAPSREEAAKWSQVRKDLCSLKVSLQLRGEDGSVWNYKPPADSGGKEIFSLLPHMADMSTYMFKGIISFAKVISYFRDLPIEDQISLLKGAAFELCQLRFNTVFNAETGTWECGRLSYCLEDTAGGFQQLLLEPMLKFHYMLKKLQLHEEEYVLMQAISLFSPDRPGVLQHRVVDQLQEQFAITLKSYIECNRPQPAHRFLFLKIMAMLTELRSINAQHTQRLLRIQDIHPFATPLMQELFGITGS
Chain of Retinoic acid receptor alpha (Homo sapiens) (P10276 whole entry, looked up): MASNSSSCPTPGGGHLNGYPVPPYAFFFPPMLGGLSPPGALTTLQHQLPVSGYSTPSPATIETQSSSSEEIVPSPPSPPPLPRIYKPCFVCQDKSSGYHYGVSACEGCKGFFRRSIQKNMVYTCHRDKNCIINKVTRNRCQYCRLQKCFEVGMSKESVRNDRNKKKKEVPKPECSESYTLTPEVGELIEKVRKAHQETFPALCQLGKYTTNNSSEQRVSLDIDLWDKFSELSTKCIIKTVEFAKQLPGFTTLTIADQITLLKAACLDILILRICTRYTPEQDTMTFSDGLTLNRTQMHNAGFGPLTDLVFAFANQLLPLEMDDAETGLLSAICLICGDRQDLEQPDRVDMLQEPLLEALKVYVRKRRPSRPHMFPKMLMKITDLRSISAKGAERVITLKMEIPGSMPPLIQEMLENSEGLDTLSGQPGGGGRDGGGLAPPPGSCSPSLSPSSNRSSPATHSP
Chain of Glucocorticoid receptor (Homo sapiens) (P04150 whole entry, looked up): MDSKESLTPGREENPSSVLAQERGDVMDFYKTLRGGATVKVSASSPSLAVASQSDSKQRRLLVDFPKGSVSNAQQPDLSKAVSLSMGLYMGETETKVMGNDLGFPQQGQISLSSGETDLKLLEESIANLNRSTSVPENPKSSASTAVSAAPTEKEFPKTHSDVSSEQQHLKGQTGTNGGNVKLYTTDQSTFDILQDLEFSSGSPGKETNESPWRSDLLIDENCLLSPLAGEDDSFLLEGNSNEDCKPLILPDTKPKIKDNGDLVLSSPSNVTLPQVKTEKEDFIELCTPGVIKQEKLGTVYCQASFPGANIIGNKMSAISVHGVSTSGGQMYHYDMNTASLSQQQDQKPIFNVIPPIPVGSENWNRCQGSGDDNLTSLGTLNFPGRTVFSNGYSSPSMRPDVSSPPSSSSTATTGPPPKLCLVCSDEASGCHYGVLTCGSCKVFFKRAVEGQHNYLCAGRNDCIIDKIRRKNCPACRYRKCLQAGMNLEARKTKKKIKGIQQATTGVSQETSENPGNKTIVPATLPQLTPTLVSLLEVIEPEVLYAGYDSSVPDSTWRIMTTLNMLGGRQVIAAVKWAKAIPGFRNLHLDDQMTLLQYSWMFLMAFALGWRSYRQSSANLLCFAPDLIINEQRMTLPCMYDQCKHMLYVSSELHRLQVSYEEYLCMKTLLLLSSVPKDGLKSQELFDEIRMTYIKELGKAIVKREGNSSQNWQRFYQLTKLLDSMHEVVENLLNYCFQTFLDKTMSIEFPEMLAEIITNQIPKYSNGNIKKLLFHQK

For `c1ccc2c(c1)Cc1ccccc1-2`, the compound was called inactive with PGR (gene 5241).

Usually AC50 stands for the concentration giving half of the maximal activity seen. Regarding `NC(=O)N1C(=O)C(C(=O)c2cc(Cl)cs2)c2cc(F)c(Cl)cc21` (stereo not given), the result in [1] was inactive. Further, the AC50 was 19.6 µM (active) in test [2], 6.36 µM (active) in test [3] and 5.35 µM (active) in test [4].

Turning to `O=C(O)Cc1cc(I)c(Oc2cc(I)c(O)c(I)c2)c(I)c1`, the call in test [1], in test [5] and in test [6] was inactive. Also, the AC50 is 5.56 µM (active) and 109 nM (active) in test [2]; 43.8 nM (active) and 1.53 nM (active) and 9.65 µM (active) in test [4].

Take `CC1=C(/C=C/C(C)=C/C=C/C(C)=C/C(=O)O)C(C)(C)CCC1`: the compound was called inactive in test [1] and in [4].

In the case of `CCCCCCCCCCCCc1ccccc1S(=O)(=O)O`, the AC50 is 15.1 µM (active) with PGR (gene 5241); 2.47 µM (active) in test [2]; 3.66 µM (active) in [3]; 37 µM (active) in test [6]; 0.194 µM (active) in [4]. In test [7], the call was inactive.

On to `CCC(=C(c1ccc(O)cc1)c1ccc(OCCN(C)C)cc1)c1ccccc1`, for which the call in [1], in test [7], in [8], in test [5] and in [4] was inactive. Also, the AC50 with PGR (gene 5241) was 0.852 µM (active); in test [8] it was 1.85 µM (active); in test [3], 3.78 µM (active) [middle of 4 runs]; in test [6], 3.77 µM (active).

`CCCCCCCCCCCCCC[N+](C)(C)C`: the AC50 was 39.3 µM (active) with PGR (gene 5241); 6.85 µM (active) and 29.1 µM (active) in test [2].

Turning to `CC[C@H](c1ccc(O)cc1)[C@@H](CC)c1ccc(O)cc1`, the result in test [1], in test [8], in test [3] and in [4] was inactive. The AC50 was 0.431 µM (active) with PGR (gene 5241), 3.27 µM (active) in [6] and 6.81 µM (active) in test [4].

Consider `OC1CCC(C2CCCCC2)CC1` (stereo not given), for which the compound was called inactive in test [1] and in [9].

Take `C=C(C)C(=O)OCCC(F)(F)C(F)(F)C(F)(F)C(F)(F)C(F)(F)C(F)(F)F`: the outcome with PGR (gene 5241) was inactive.

Take `CC(C)(C)c1cc(C(C)(C)C)c(O)c(C(C)(C)C)c1`: the result in [1] and in [4] was inactive.

Take `CCCCCCCCOC(=O)CCCCCCCCC(=O)OCCCCCCCC`: in test [1], the outcome was inactive.

Take `CCOC(=O)CC(O)(CC(=O)OCC)C(=O)OCC`: the result in test [1] and in test [4] was inactive.

Consider `CC[C@H](C)[C@@H](C(=O)O)n1sc2ccccc2c1=O`, for which the compound was called inactive (in the test with PGR (gene 5241); in test [2]; in [8]; in [4]).

For `CCc1ccc(CCOc2ccc(CC3SC(=O)NC3=O)cc2)nc1` (stereo not given), the call in test [1] was inactive.

As to `CC#C[C@]1(O)CC[C@H]2[C@@H]3CCC4=CC(=O)CCC4=C3[C@@H](c3ccc(N(C)C)cc3)C[C@@]21C`, the values for the AC50 in [1], in test [7] and in [4] were 41.9 µM (active), 29.9 µM (active) and 9.21 µM (active), respectively. Further, the compound was classed as inactive in test [1], in test [7], in test [2], in test [8], in test [5] and in test [6]. Besides, the compound was classed as inactive in test [4].

Consider `Nc1cccc2c(N)cccc12`, for which the outcome (in the test with PGR (gene 5241); in test [4]) was inactive. Moreover, the concentration at half-maximal activity (AC50) in test [9] was 20.5 µM (active); in test [2] it was 13.4 µM (active).

For `Cc1cc(C)c(O)c(C)c1`, the call in [1] and in test [4] was inactive.

The record behind these values is PubChem BioAssay (EPA / NIEHS).
